Screens as filed in PubChem.
Tau ThT inhib – tau fibrillization inhibition (ThT binding) | hit rate 2.1% among 270,000 | recombinant tau K18 P301L, heparin-induced fibrillization, ThT fluorescence | P10636 | Potency, µM (doses to about 57.4 µM), actives largely listed as inhibitors | AID 1460; also: nearly all actives have a fitted effect of over 55% in size
Target sequence (P10636 561-689 P618L limits assumed): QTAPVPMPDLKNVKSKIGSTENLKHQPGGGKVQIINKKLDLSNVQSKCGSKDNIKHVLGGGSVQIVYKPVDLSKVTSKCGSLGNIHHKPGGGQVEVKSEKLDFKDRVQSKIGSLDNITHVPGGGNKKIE
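Heparin-induced (20 uM) aggregation of recombinant human K18 P301L tau, 15 uM unlabeled with 0.24 uM labeled, pH 7 acetate buffer, 6 hr at 37 C with compound. Fibrils quantified by 30 uM ThT fluorescence after 1 hr ambient incubation.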
KDM4E inh – inhibitors of human JMJD2E histone demethylase; JMJD2E catalytic domain, FDH-coupled NADH fluorescence (FDH is formaldehyde dehydrogenase); Potency, µM (doses to about 57.1 µM), most hits filed as inhibitors; AID 2147; B2RXH2; hit rate 1.6% among 230,000; active = well fitted inhibition curve with a large enough effect, not every such curve was filed as active; inconclusive = small, poorly fitted or top-dose-only effect, or another doubt; inactive = no such curve, though single readings can be large or run the other way; also: nearly all actives have a fitted effect of over 50% in size
HPGD block – blocks human HPGD enzyme activity. Potency, µM, actives largely listed as inhibitors. P15428. purified HPGD, NADH fluorescence kinetic, PGE2 substrate. hit rate 4.3% among 150,000; active = well fitted inhibition curve with a large enough effect, not every such curve was filed as active; inconclusive = small, poorly fitted or top-dose-only effect, or another doubt; inactive = no such curve, though single readings can be large or run the other way
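20 nM HPGD preincubated 15 min at room temperature with compound in 50 mM Tris-HCl pH 8, 0.01% Tween 20. Started with 1 mM NAD+ and 30 uM prostaglandin E2; NADH fluorescence (360/450 nm) read 5 times over 30-s intervals, last minus first.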
ALDH1A1 block – blocks purified human ALDH1A1 activity. P00352. Purified ALDH1A1, NADH fluorescence, propionaldehyde substrate. Potency, µM (titrated, usually from 75.3 µM), hits mostly inhibitors. hit rate 7.3% among 220,000. AID 1030; active = well fitted inhibition curve with a large enough effect, not every such curve was filed as active; inconclusive = small, poorly fitted or top-dose-only effect, or another doubt; inactive = no such curve, though single readings can be large or run the other way
Target sequence (P00352 whole entry, looked up): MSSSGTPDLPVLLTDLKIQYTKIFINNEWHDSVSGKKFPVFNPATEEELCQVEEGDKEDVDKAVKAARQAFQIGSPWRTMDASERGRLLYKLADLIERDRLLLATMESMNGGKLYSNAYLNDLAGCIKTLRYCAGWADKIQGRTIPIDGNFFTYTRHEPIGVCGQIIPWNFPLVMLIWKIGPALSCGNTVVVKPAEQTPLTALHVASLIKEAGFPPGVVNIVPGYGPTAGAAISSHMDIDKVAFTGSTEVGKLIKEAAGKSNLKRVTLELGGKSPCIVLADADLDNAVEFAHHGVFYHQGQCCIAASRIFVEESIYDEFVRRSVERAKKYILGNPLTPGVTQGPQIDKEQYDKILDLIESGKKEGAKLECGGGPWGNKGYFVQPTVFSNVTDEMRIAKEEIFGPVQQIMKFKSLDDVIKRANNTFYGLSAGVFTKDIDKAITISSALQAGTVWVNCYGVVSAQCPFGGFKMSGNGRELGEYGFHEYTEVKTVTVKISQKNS
Tau fibril FP – inhibitors of human tau fibril formation; P10636; K18 P301L tau heparin fibrillization, Alexa594 FP, 6 h; Potency, µM (titrated, usually from 57.7 µM), most hits filed as inhibitors; hit rate 0.39% among 280,000; also: nearly all actives have a fitted effect of over 55% in size
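Human tau K18 […] P301L fragment, 15 uM unlabeled plus 0.24 uM Alexa 594-labeled tau (final), with compound and 20 uM heparin in 100 mM sodium acetate pH 7; 6 hr at 37 C, then Alexa 594 FP read.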
Tau fluor cs – counter-screen for tau fibril formation inhibitors. tau K18 P301L Alexa594 fluorescence, heparin fibrillization. Potency, µM (titrated, usually from 57.7 µM). hit rate 0.93% among 280,000. AID 1463; also: nearly all actives have a fitted effect of over 55% in size
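Human tau K18 P301L (15 uM unlabeled, 0.24 uM Alexa 594-labeled) in 100 mM sodium acetate pH 7 with 20 uM heparin, 6 hr at 37 C. ThT 30 uM added, 1 hr ambient; Alexa 594 FP and total fluorescence read at 555/632 nm.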
Numbers stand for hits; - = inactive; ? = inconclusive; . = no result shown; ! = not confirmed by another sample; [ ] = dose if it differs, or a comment. Most compounds without a hit are left out; they make up all but 9.9% or so of the library. Unless noted, calls follow the shape of the dose curve; as a rule, active = well fitted curve in the direction sought with a large enough effect; inconclusive = small, poorly fitted or top-dose-only effect, or another doubt; inactive = no such curve, though single readings can be large; an effect the other way counts as inactive or inconclusive.

SMILES	Tau ThT inhib	KDM4E inh	HPGD block	ALDH1A1 block	Tau fibril FP	Tau fluor cs
CCOc1ccc(C2NC(=O)NC(C)=C2[N+](=O)[O-])cc1OC (stereo unspecified)	.	-	.	.	-	-
CCCC1CCc2c(sc(NC(=O)OCC)c2C#N)C1 (stereo unspecified)	-	-	-	?	-	-
CCOC(=O)c1cnn(-c2cccc(F)c2)c1C1CCNCC1	-	.	.	.	-	-
Cc1nnc(NC(=O)Nc2cccc(Cl)c2)s1	-	-	-	-	-	-
Oc1ccc(-c2cn3c(n2)SCC3)cc1O	10µM	12.6µM	2.24µM	6.31µM	?	14.1µM[quencher]
Nc1nc(F)cc(N2CCCCCC2)n1	-	-	.	-	-	-
O=S(=O)(Nc1nc2ccccc2nc1-[n+]1cccc(N=C([O-])c2ccc(Cl)cc2)c1)c1ccccc1	16µM	-	.	?	-	?
COc1ccc(CN(CCC(c2ccccc2)c2ccco2)C(=O)c2ccco2)cc1 (stereo unspecified)	?	-	28.2µM	7.94µM	-	-
COc1ccccc1NC(=O)N1CC(=O)Nc2sc3c(c2C1c1ccccc1)CCCC3 (stereo unspecified)	-	.	.	.	-	-
Cc1ccc(NC(=O)C2CCCN2S(=O)(=O)c2ccc3nc(-c4ccccc4)[nH]c3c2)cc1F (stereo unspecified)	-	.	.	.	?	28µM[quencher]
Cc1ccccc1-n1c(C)nnc1SCC(=O)N(C)C1CCS(=O)(=O)C1 (stereo unspecified)	-	-	.	-	-	-
Cc1ccc(NC(=O)/C=C\C(=O)NCC(=O)O)cc1	-	-	.	28µM	-	-
CCCN1CCN(C(=O)CCCn2c(C)c3cnn(-c4ccccc4)c(=O)c3c2C)CC1	-	-	-	28.2µM	-	-
O=C1NN(c2ccccc2)C(=O)/C1=C\c1cccn1-c1ccc(Cl)c([N+](=O)[O-])c1	?	-	-	-	-	-
COc1ccc(CNC(=O)Cn2ncc3c(=O)oc4ccccc4c32)c(OC)c1	?	.	.	.	-	-
NNC(=O)CSCc1nc(-c2ccc(Cl)cc2)cs1	-	-	.	0.708µM	-	-
CNC(=S)N/N=C/c1cn(CCOc2ccccc2OC)c2ccccc12	?	?	-	-	?	?
CC(/C=N\Nc1nnc2c(n1)[nH]c1c(C)cccc12)=C\c1ccco1	1.41µM	-	-	-	-	?
CN(C)c1ccc(CNS(=O)(=O)c2ccc3[nH]c4c(c3c2)CCCCC4)cc1	-	.	.	.	-	?
Cc1cc(C)cc(C(=O)N2CCCCCC2)c1	-	-	16µM	-	-	-
O=C(CSc1ccccc1)Nc1ccccc1C(=O)O	-	-	-	-	-	-
O=c1[nH]c(-c2ccccc2O)nc2ccccc12	-	?	2.8µM	-	-	-
Cc1cc2cc(NC(=O)c3ccco3)ccc2[nH]1	?	-	?	22µM	?	-
O=C(CSc1nnnn1C1CCCC1)NCc1ccc2c(c1)OCO2	-	-	-	20µM	-	-
CCCC(=O)Nc1nc(C)c(-c2csc(Nc3ccccc3OC)n2)s1	13µM	-	-	?	-	16µM[quencher]
SMILES	Tau ThT inhib	KDM4E inh	HPGD block	ALDH1A1 block	Tau fibril FP	Tau fluor cs
Cc1cc(C)c(S(C)(=O)=O)c(Oc2ccc(C(C)(C)C)cc2)n1	-	-	-	16µM	-	-
Cc1cccc(NC(=O)CN2C(=O)S/C(=C\c3ccccn3)C2=O)c1	-	-	.	-	-	-
O=C(CCc1nnc(COc2ccccc2)o1)NC1(c2ccccc2)CC1	-	-	.	-	-	-
Cc1ncsc1C(=O)N1CCCC(CNS(=O)(=O)c2cccs2)C1 (stereo unspecified)	-	-	.	-	-	-
Oc1ccccc1-c1cc(-c2ccccc2)no1	-	-	1.58µM	-	-	-
COc1ccccc1N1C(=O)CC(N(O)c2ccccc2)C1=O (stereo unspecified)	?	-	.	-	-	-
Cc1ccc(NC(=S)N2CCCCC2CO)cc1C (stereo unspecified)	-	-	.	-	-	-
CCCNC(=S)NCc1ccc(Cl)cc1	-	-	-	-	-	-
Cc1ccc(-c2c(C#N)c(N)nc3c2CCCC3)o1	-	?	.	?	-	-
COc1ccc(C(=O)c2c[nH]c(C(=O)NCC3CCCO3)c2)cc1 (stereo unspecified)	-	-	2µM	?	-	-
Cc1ccc(S(=O)(=O)N2CCN(C(=O)c3cc(=O)c4ccccc4o3)CC2)cc1	-	-	.	-	-	-
Cc1ccsc1-c1nc(CN2CCCC2c2ccc(F)cc2)c(C)o1 (stereo unspecified)	?	?	.	?	-	-
O=S1(=O)C[C@@H](O)[C@@H](Nc2ccc(Cl)cc2)C1	-	-	-	11.2µM	-	-
O=S(=O)(c1ccc(Br)cc1)c1nc(-c2cccs2)oc1SCc1ccc(F)cc1	-	.	.	.	-	-
CCCCC(=O)Nc1nnc(S(=O)(=O)N(C)Cc2ccccc2)s1	?	.	.	.	-	-
Nc1cc(C(=O)O)c(O)c(S(=O)(=O)O)c1	.	.	-	?	.	.
COc1ccc(C(=O)CN2CCN(S(=O)(=O)c3cccc([N+](=O)[O-])c3)CC2)cc1	-	-	-	10µM	-	-
COc1ccc(-n2cc(C(=O)O)c(=O)cc2C)cc1	-	-	.	-	-	-
Cc1ccc(S(=O)(=O)N(CC(=O)NCC2CCCO2)c2cccc([N+](=O)[O-])c2)cc1 (stereo unspecified)	-	-	.	14.1µM	-	-
Cc1ccc(-c2nnn(CC(=O)N(Cc3cccs3)C(C(=O)NC3CCCCC3)c3ccco3)n2)o1 (stereo unspecified)	-	-	-	-	-	-
O=C(/C=C/c1ccccc1)c1ccc(O)cc1	?	-	-	-	-	-
CSC1CCCCC1(O)CSc1nc2c(cc1C#N)CCCC2 (stereo unspecified)	-	?	7.9µM	7.9µM	-	-
O=C(COc1ccccc1)NC(=S)N1CCc2ccccc21	-	-	-	?	-	-
COc1cccc(C(=O)Nc2sc3c(c2C#N)CCN(C(C)=O)C3)c1	?	-	.	8.91µM	-	-
O=Cc1ccc(-n2nncc2-c2ccc([N+](=O)[O-])cc2)cc1	-	-	.	13µM	-	-
CCOc1ccc(NS(=O)(=O)c2ccc3[nH]c4c(c3c2)CCCCC4)cc1	-	.	.	.	-	14.1µM[quencher]
Cc1ccc(NC(=O)C2CCN(S(=O)(=O)c3ccc4c(c3)CCCN4C(=O)C3CCC3)CC2)cc1	-	.	.	.	-	-
Cc1ccc(OCC(=O)N2CCCCCC2)c(C)c1	-	-	-	-	-	-
